This note sets out measurements from PMC5540273 (PLoS ONE, 2017).

Structures are written as SMILES.

Some test systems named below: TTK; TXK; TYRO3; ULK1; ULK2; ULK3; VRK2; WEE1; WEE2; WNK1; WNK2; WNK3; WNK4.
What all share (settings): concentration: 1 μM, replicates: in singlicate; n = 1
The test system of test [1] is TYK2(JH1domain-catalytic).
The test system of test [2] is TYK2(JH2domain-pseudokinase).
The subject of a further test is T1, VEGFR2.
T1 construct: gene KDR

A further test concerns T2, VPS34.
T2 construct: gene PIK3C3

The next test has as its system T3, YANK1.
T3 construct: gene STK32A

The next test has as its system T4, YANK2.
T4 construct: gene STK32B

The test system of the next test is T5, YANK3.
T5 construct: gene STK32C
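Further: KINOMEscan kinase panel screen.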

As to `O=C(Nc1ccc2c(c1)OCO2)NC1CCN(c2ccnc(Nc3ccc(F)cc3)n2)C1` (stereo not drawn) [GSK1379724], the “%Inh” value in the test with TTK is on record as 26%; with TXK, 43%; in [1], 9%; in [2], 33%; with TYRO3, 0%; in the test with ULK1, 9%. In addition, the “%Inh” value in the test with ULK2 was 0%; in the test on ULK3, 16%; in the test on VEGFR2, 0%; with VPS34 it was 0%; in the test with VRK2, 0%; in the test on WEE1 it was 11%. In addition, the “%Inh” value in the test on WEE2 was determined as 4%; with WNK1 it was 8%; in the test on WNK2, 3%; in the test with WNK3, 31%; with WNK4, 11%; with YANK1, 9%. The “%Inh” value with YANK2 was found to be 0%; with YANK3, 5%.

Regarding `Cc1cccc(-c2nc(Nc3ccc4[nH]ncc4c3)c3ccccc3n2)n1` [GW857175], the “%Inh” value is listed as 3% with TTK; 0% in the test with TXK; 11% in [1]; 36% in test [2]; 0% in the test with TYRO3; 12% in the test on ULK1. Besides, the “%Inh” value with ULK2 is listed as 8%; in the test on ULK3, 18%; in the test on VEGFR2, 23%; in the test on VPS34 it was 0%; in the test with VRK2, 0%; with WEE1, 4%. The “%Inh” value with WEE2 was found to be 0%; in the test with WNK1 it was 0%; in the test on WNK2, 51%; in the test with WNK3, 40%; in the test on WNK4 it was 50%; with YANK1 it was 17%. Moreover, the “%Inh” value in the test with YANK2 amounted to 0%; in the test with YANK3 it was 59%.

For the molecule `Cc1ccc(-c2cc(-c3c[nH]nc3-c3ccccn3)ccn2)cc1` [GW684088], the “%Inh” value in the test with TTK is on record as 0%; in the test with TXK, 0%; in test [1] it was 18%; in [2], 22%; in the test with TYRO3, 0%; in the test with ULK1, 0%. The “%Inh” value with ULK2 turned out to be 0%; with ULK3 it was 3%; in the test with VEGFR2, 22%; in the test on VPS34, 0%; in the test with VRK2, 45%; with WEE1, 1%. The “%Inh” value in the test on WEE2 was determined as 0%; in the test with WNK1 it was 6%; in the test with WNK2 it was 19%; in the test on WNK3, 53%; with WNK4 it was 89%; with YANK1, 0%. Further, the “%Inh” value in the test on YANK2 and in the test on YANK3 was 0% each time.

As to `Cn1ccc2ncnc(Oc3ccc(NC(=O)Nc4ccccc4)cc3)c21`, the “%Inh” value with TTK was 0%; in the test with TXK, 1%; in test [1], 0%; in test [2], 0%; in the test with TYRO3, 0%; in the test on ULK1, 0%. For the same molecule, the “%Inh” value with ULK2 was determined as 0%; with ULK3, 3%; in the test with VEGFR2, 97.8%; in the test on VPS34 it was 0%; in the test on VRK2, 0%; with WEE1, 0%. Besides, the “%Inh” value in the test on WEE2 was found to be 0%; in the test on WNK1, 0%; with WNK2, 0%; in the test on WNK3, 0%; in the test on WNK4 it was 1%; in the test on YANK1 it was 17%. Further, the “%Inh” value in the test on YANK2 and with YANK3 was 0% each time.

With `Fc1cccc(COc2nnc(-c3ccc4c(c3)CCO4)o2)c1`, the “%Inh” value was determined as 14% in the test on TTK; 0% with TXK; 3% in test [1]; 6% in test [2]; 0% in the test with TYRO3; 0% in the test with ULK1. In addition, the “%Inh” value with ULK2 worked out at 14%; in the test on ULK3 it was 0%; in the test with VEGFR2, 25%; in the test on VPS34, 17%; in the test on VRK2, 0%; with WEE1, 0%. In addition, the “%Inh” value with WEE2 came to 19%; in the test with WNK1, 0%; in the test on WNK2, 0%; in the test on WNK3, 0%; in the test with WNK4, 0%; with YANK1, 0%. Also, the “%Inh” value was 0% in the test on YANK2 and 19% with YANK3.

Consider `Cn1cncc1-c1ccc2ncnc(Nc3ccc(OCc4ccccc4)cc3)c2c1` [GW320571], for which the “%Inh” value in the test with TTK is 19%; in the test with TXK, 34%; in test [1], 29%; in test [2], 0%; in the test on TYRO3, 3%; with ULK1 it was 25%. In addition, the “%Inh” value stood at 0% in the test with ULK2; 14% with ULK3; 0% in the test on VEGFR2; 23% with VPS34; 0% with VRK2; 16% in the test on WEE1. The “%Inh” value in the test with WEE2 was found to be 14%; in the test with WNK1, 1%; in the test on WNK2, 15%; in the test on WNK3, 3%; in the test with WNK4, 0%; with YANK1 it was 94.2%. Also, the “%Inh” value in the test with YANK2 is on record as 16%; with YANK3 it was 7%.

As for `Cc1cccc(-c2nc(Nc3ccncc3)c3ccccc3n2)n1` [GW855857], the “%Inh” value in the test on TTK is listed as 10%; in the test on TXK, 11%; in [1] it was 8%; in test [2], 40%; with TYRO3 it was 0%; in the test on ULK1, 0%. Also, the “%Inh” value with ULK2 is on record as 0%; in the test with ULK3, 8%; with VEGFR2, 0%; in the test with VPS34 it was 52%; with VRK2, 0%; in the test on WEE1 it was 23%. The “%Inh” value in the test with WEE2 came out at 8%; in the test with WNK1, 0%; with WNK2, 0%; in the test on WNK3, 0%; in the test with WNK4, 0%; with YANK1 it was 0%. In addition, the “%Inh” value in the test on YANK2 and in the test on YANK3 was 0% throughout.

As for `Fc1cc(Cl)ccc1Nc1ccnc2cc(-c3ccc(CN4CCCCC4)o3)ccc12` [GW560116], the “%Inh” value in the test with TTK was found to be 0%; with TXK, 23%; in test [1], 27%; in test [2] it was 18%; in the test with TYRO3 it was 0%; with ULK1 it was 0%. The “%Inh” value is given as 0% with ULK2; 0% in the test with ULK3; 6% in the test with VEGFR2; 22% with VPS34; 38% in the test on VRK2; 0% in the test on WEE1. Also, the “%Inh” value in the test with WEE2 came to 4%; in the test on WNK1 it was 0%; in the test on WNK2, 0%; with WNK3 it was 34%; in the test with WNK4, 49%; in the test on YANK1 it was 0%. For the same molecule, the “%Inh” value in the test on YANK2 and in the test with YANK3 was 0% in each case.

Take `CC(=O)Nc1nc2cnc(Nc3cc(NC(=O)c4cccc(CCC#N)c4)ccc3C)nc2s1`: the “%Inh” value with TTK was 16%; in the test on TXK, 0%; in test [1] it was 21%; in [2], 27%; with TYRO3 it was 1%; with ULK1 it was 0%. Besides, the “%Inh” value in the test with ULK2 is given as 20%; in the test with ULK3 it was 0%; with VEGFR2, 29%; with VPS34 it was 12%; in the test on VRK2 it was 0%; in the test on WEE1, 0%. In addition, the “%Inh” value was determined as 0% in the test with WEE2; 0% in the test with WNK1; 22% in the test with WNK2; 0% in the test on WNK3; 11% with WNK4; 15% in the test with YANK1. The figures for the “%Inh” value with YANK2 and in the test with YANK3 were 9% and 34%, respectively.
